# Measured values from the supplement of paper PMC6555819.
# Tests used:
# Assay in all cases: PBM binding z-score (relative to random genomic background probes); higher = stronger binding; sequences stand for … in GC…GCGATTGACAGCGTAGAATGAAGG
# [1] = tested on: PPARg:RXRa DBDmut IVT, anti-RXR (DBD mutation: RXRa K156A/R161A, NR concentration 270 nM, RXRa partner concentration 90 nM)
# In short: (§1)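 Each nuclear receptor dimer, without ligand, was incubated for 1 h on custom Agilent 4×180K protein-binding microarrays. Binding was detected with antibodies against each partner (one per run), and scanned fluorescence was regression-normalized. The binding z-scores are referenced to random human genomic background probes.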
# [2] = tested on: PPARg:RXRa IVT, anti-PPARg (NR concentration 270 nM, RXRa partner concentration 90 nM)
# In short: as §1
# [3] = tested on: PPARg DBDmut:RXRa IVT, anti-PPARg (DBD mutation: PPARg1 K132A/R137A, NR concentration 270 nM, RXRa partner concentration 90 nM)
# In short: as §1
# [4] = tested on: PPARg DBDmut IVT, anti-PPARg (DBD mutation: PPARg1 K132A/R137A, NR concentration 270 nM)
# In short: as §1
# [5] = tested on: PPARg homodimer (NR concentration 180 nM)
# In short: as §1
# [6] = tested on: PXR:RXRa (NR concentration 270 nM, RXRa partner concentration 90 nM)
# In short: as §1
# [7] = tested on: PXR homodimer (NR concentration 270 nM)
# In short: as §1
# [8] = tested on: RARa:RXR (NR concentration 270 nM, RXRa partner concentration 90 nM)
# In short: as §1
# [9] = tested on: RARa homodimer (NR concentration 270 nM)
# In short: as §1
# [10] = tested on: RARb:RXRa (NR concentration 270 nM, RXRa partner concentration 90 nM)
# In short: as §1
# [11] = tested on: RARb homodimer (NR concentration 270 nM)
# In short: as §1
# [12] = tested on: RARg:RXRa (NR concentration 270 nM, RXRa partner concentration 90 nM)
# In short: as §1
# [13] = tested on: RARg homodimer (NR concentration 270 nM)
# In short: as §1
# [14] = tested on: RXRa DBDmut IVT, anti-RXR (DBD mutation: RXRa K156A/R161A, NR concentration 90 nM)
# In short: as §1
# [15] = tested on: RXRa homodimer (NR concentration 180 nM)
# In short: as §1
# [16] = tested on: THRa:RXRa (NR concentration 90 nM, RXRa partner concentration 90 nM)
# In short: as §1
# [17] = tested on: THRa homodimer (NR concentration 90 nM)
# In short: as §1
# [18] = tested on: VDR homodimer (NR concentration 270 nM)
# In short: as §1
Sequence,PBM binding z-score [1],PBM binding z-score [2],PBM binding z-score [3],PBM binding z-score [4],PBM binding z-score [5],PBM binding z-score [6],PBM binding z-score [7],PBM binding z-score [8],PBM binding z-score [9],PBM binding z-score [10],PBM binding z-score [11],PBM binding z-score [12],PBM binding z-score [13],PBM binding z-score [14],PBM binding z-score [15],PBM binding z-score [16],PBM binding z-score [17],PBM binding z-score [18]
ATACCAAGGCGATCGTGAGGTCGTTGATACTAAC,-0.138,-0.0368,-0.877,-0.313,-0.138,1.3,0.728,1.12,0.128,0.341,0.905,0.636,0.0519,0.303,0.794,2.26,1.5,1.85
CCTAGCAGGCCAGGGTCACACAAGCATTTCGCTT,0.592,1.47,-0.955,-1.08,1.19,3.43,-0.631,4.06,0.145,2.9,2.98,3.72,2.62,0.238,4.27,3.45,1.54,1.18
CCTACCGGGCCACGAAAGGTCATTGATTCAGTGA,0.938,2.28,-0.376,-1.2,2.6,5.44,2.13,5.36,0.144,4.07,4.84,4.67,4.47,0.0824,4.98,4.19,1.46,2.22
CCTAGTTGGTCAGGAGGTCACTCACCGGATATGA,1.33,2.97,0.254,0.0226,3.04,3.74,0.903,3.94,2.42,3.41,3.92,4.48,3.73,0.697,3.58,3.17,2.09,2.45
ACTAGTTGGCCAGCTGAGGTCACACACAATTCGG,0.715,1.85,0.578,0.0549,2.34,4.59,1.49,4.57,0.503,3.19,3.96,3.64,3.6,0.874,4.1,4.47,5.09,2.74
CCGACTGGGGCAAAGCTTACCATACTCAGTACGA,4.39,2.85,-0.291,-0.457,0.119,-0.708,-0.701,-0.665,-0.639,0.229,-0.047,0.0271,0.339,0.525,-0.115,-0.341,-0.519,-0.448
AATATTAGTTGACTTAGGGCAACCGATACGACGC,0.114,0.435,1.41,0.654,0.835,0.143,0.976,0.751,1.92,0.721,0.918,0.615,0.87,0.532,0.76,1.44,0.572,0.87
GCTAGGAGGACAAGGTCAGAGCTTTGTCCGTAGA,1.13,1.17,-0.92,-1.52,0.32,1.57,-0.305,1.89,-1.07,3.41,3.1,3,3.49,0.861,2.29,2.83,1.21,0.639
TCTAGCAGGCCAGAGGGTCACTCGAGAGGTACGG,0.838,0.906,-0.167,-1.13,0.221,1.24,-0.669,2.4,-0.335,2.19,2.65,2.47,2.33,0.0685,2.58,1.37,-0.427,0.163
TCTCGGAGGACACGAAAGGTCAGGGCTCGACATC,1.91,1.97,0.171,-0.651,2.95,4.44,0.147,4.93,0.454,4.4,4.94,4.98,5.69,1.1,4.39,3.83,2,0.976
CGCCCAAGGTCATAGGAGGTCAGTGAAGACAGAT,2.88,4.26,-0.0879,-0.0436,3.59,6.51,3.76,5.06,1.63,5.45,5.6,6.7,7.14,3.41,6.07,5.34,3.1,3.97
CAGCCTAGGTCAGGGCCTGTATAGGAGGAACGTT,1.45,1.31,-0.895,-1.4,0.134,0.236,-0.76,0.971,-1.2,3.33,2.38,2.68,3.88,-0.731,1.46,1.88,-0.108,-0.924
TCTGATAGGTCAACGATGGTCAGCTAATCTGCTA,3.63,3.48,0.759,0.735,2.17,3.01,-0.308,3.7,1.12,4.44,3.94,5.15,5.89,1.21,4.73,3.1,-0.296,-0.032
CGAACTAGGTTATCCAGGACAGTGAATACATTGA,6.42,5.96,0.89,0.666,0.877,0.173,0.527,0.654,0.298,0.828,0.559,0.544,1.04,0.958,0.343,2.45,1.19,0.455
CCTACTGGGCCACGAAAGGTCATGGATTCAGTGA,5.9,6.03,-0.103,-0.148,3.03,5.15,0.707,5.48,1.81,4.27,4.94,5.28,4.71,-0.0305,6.03,3.97,1.17,1.35
